# Reference: PubChem BioAssay (Tox21)
# Where “and” joins values, the source holds several entries; their conditions need not be identical. Equal values may be shown once. Records with an inconclusive call do not appear. Where a call stands in place of a potency, no number is given. A number with no mark means an inactive call. Calls of active or inactive are those of the source. Unless noted, calls come from the whole dose curve.
# Legend:
# [1] = qHTS assay to identify small molecule agonists of the peroxisome proliferator-activated receptor delta (PPARd) signaling pathway - cell viability counter screen (AID 743211; active = well fitted curve in the direction sought with a large enough effect in the repeat runs; an effect the other way counts as inactive or inconclusive; note: nearly all actives have a fitted effect of over 55% in size; note: potency is the fitted concentration of half-maximal effect)
# Outline: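 PPARd-bla HEK293H cells (UAS-beta-lactamase reporter) were treated with compounds for 17 h at 37 C. Viability was then read in the same wells by CellTiter-Glo luminescence after 30 min at room temperature.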
# [2] = molecular target: Peroxisome proliferator-activated receptor delta (Homo sapiens) (UniProt Q03181); experiment: qHTS assay to identify small molecule agonists of the peroxisome proliferator-activated receptor delta (PPARd) signaling pathway (AID 743212)
# Sequence of Peroxisome proliferator-activated receptor delta (Homo sapiens) (Q03181 whole entry, looked up): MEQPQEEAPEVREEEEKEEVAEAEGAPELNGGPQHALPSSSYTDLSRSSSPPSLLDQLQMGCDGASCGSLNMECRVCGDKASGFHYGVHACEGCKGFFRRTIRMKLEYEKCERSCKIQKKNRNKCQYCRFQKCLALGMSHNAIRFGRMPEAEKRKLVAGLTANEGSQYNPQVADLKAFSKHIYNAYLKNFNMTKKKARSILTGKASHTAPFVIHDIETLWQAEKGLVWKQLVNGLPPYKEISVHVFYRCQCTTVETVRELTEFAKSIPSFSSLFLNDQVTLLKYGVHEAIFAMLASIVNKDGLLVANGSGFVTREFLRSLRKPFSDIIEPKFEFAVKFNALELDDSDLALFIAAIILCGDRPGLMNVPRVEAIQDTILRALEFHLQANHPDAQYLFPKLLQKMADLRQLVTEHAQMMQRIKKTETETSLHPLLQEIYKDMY
# Outline: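 Steps: seed PPARd-bla HEK293H cells; incubate 5 h, 37 C, 5% CO2; add compounds in DMSO; incubate, 37 C; add LiveBLAzer B/G FRET substrate; hold 2 h at room temperature; measure fluorescence.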
# [3] = qHTS assay to identify small molecule antagonists of the farnesoid-X-receptor (FXR) signaling pathway - cell viability counter screen (AID 743221; active = well fitted cell-killing curve with a large enough effect in the repeat runs, not every such curve was filed as active; note: nearly all actives have a fitted effect of over 50% in size; note: potency is the fitted concentration of half-maximal effect)
# Outline: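 FXR-UAS-bla HEK 293T cells were treated with test compounds plus chenodeoxycholic acid (50 uM final) for 16 h at 37 C. Cell viability in the same wells was then read as CellTiter-Glo luminescence after 30 min at room temperature.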
# [4] = qHTS assay to identify small molecule agonists of the NFkB signaling pathway - cell viability counter screen (AID 1159515); note: nearly all actives have a fitted effect of over 55% in size; note: potency is the fitted concentration of half-maximal effect
# Outline: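 Cells are seeded (2,000 NFkB-bla ME-180 per well), rested overnight, and dosed with DMSO-dissolved compounds for 5 hr at 37 C. Viability is then read by CellTiter-Glo luminescence after 30 min at room temperature.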
# [5] = qHTS assay to identify small molecule agonists of the endoplasmic reticulum stress response signaling pathway - cell viability counter screen (AID 1159517); note: nearly all actives have a fitted effect of over 50% in size; note: potency is the fitted concentration of half-maximal effect
# Outline: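 After overnight attachment, ESRE-bla HeLa cells were treated with Tox21 library compounds for 5 hr. CellTiter-Glo luminescence, read 30 min post-addition at room temperature, reported viability.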
# [6] = qHTS assay to identify small molecule antagonists of the retinoid-related orphan receptor gamma (ROR-gamma) signaling pathway - cell viability counter screen (AID 1159520; active = well fitted curve in the direction sought with a large enough effect in the repeat runs; an effect the other way counts as inactive or inconclusive; note: nearly all actives have a fitted effect of over 50% in size; note: potency is the fitted concentration of half-maximal effect)
# Outline: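 Cytotoxicity was read from cellular ATP (CellTiter-Glo luminescence) after 16 hr at 37 C with 1 uM doxycycline induction. The inducer was added 2 hr after compound transfer to Tet-on ROR gamma CHO cells.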
# [7] = qHTS assay to identify small molecule agonists of the AP-1 signaling pathway (AID 1159526)
# [8] = molecular target: Bile acid receptor (Homo sapiens) (UniProt Q96RI1); experiment: qHTS assay to identify small molecule agonists of the farnesoid-X-receptor (FXR) signaling pathway (AID 743220; active = well fitted activation curve with a large enough effect in the signal ratio in the repeat runs, not every such curve was filed as active; the % refers to the signal ratio)
# Sequence of Bile acid receptor (Homo sapiens) (Q96RI1 whole entry, looked up): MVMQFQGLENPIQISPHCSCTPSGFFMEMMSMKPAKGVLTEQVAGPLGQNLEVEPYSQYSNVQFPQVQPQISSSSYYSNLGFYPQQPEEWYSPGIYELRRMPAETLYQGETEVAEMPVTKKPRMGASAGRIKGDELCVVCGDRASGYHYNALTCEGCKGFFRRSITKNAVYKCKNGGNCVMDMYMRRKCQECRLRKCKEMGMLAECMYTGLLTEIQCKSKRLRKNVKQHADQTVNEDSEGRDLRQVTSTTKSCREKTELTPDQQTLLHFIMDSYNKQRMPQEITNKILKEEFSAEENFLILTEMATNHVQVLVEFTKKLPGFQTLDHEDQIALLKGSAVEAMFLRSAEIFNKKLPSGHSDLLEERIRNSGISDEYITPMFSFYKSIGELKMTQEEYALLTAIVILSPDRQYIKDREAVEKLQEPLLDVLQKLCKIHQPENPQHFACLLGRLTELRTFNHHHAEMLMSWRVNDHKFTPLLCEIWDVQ
# Outline: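 FXR-UAS-bla HEK 293T cells carrying a UAS-driven beta-lactamase reporter were plated for 5 h at 37C/5% CO2, then exposed to DMSO-dissolved Tox21 10K compounds for 16 h at 37C. A LiveBLAzer B/G FRET substrate was loaded for 2 h at room temperature before fluorescence reading.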
# [9] = qHTS assay to identify small molecule agonists of the vitamin D receptor (VDR) signaling pathway - cell viability counter screen (AID 743224; active = well fitted curve in the direction sought with a large enough effect in the repeat runs; an effect the other way counts as inactive or inconclusive; note: nearly all actives have a fitted effect of over 50% in size; note: potency is the fitted concentration of half-maximal effect)
# Outline: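 Cells: VDR-bla, 2,000/well, settled 4 h. Treatment: compounds in DMSO, 16 h, 37C/5% CO2. Readout: CellTiter-Glo luminescence after 30 min RT.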
# [10] = qHTS assay to identify small molecule antagonists of the vitamin D receptor (VDR) signaling pathway - cell viability counter screen (AID 743225; active = well fitted curve in the direction sought with a large enough effect in the repeat runs; an effect the other way counts as inactive or inconclusive; note: nearly all actives have a fitted effect of over 50% in size; note: potency is the fitted concentration of half-maximal effect)
# Outline: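 VDR-bla HEK 293T cells, 4 h pre-incubation at 37C, then compound plus 1-alpha,25-dihydroxyvitamin D3 (3 nM final) for 16 h. After the beta-lactamase FRET read, CellTiter-Glo was added to the same wells; luminescence after 30 min at room temperature.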
# [11] = qHTS assay to identify small molecule agonists of the AP-1 signaling pathway - cell viability counter screen (AID 1159525); note: nearly all actives have a fitted effect of over 55% in size; note: potency is the fitted concentration of half-maximal effect
# Outline: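 Intracellular ATP by Cell Titer Glo luminescence (30 min, RT) in the same ME-180 AP-1-bla wells after the 5 h compound exposure at 37 °C. Normalised to tetra n-octyl ammonium bromide and DMSO controls.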
# [12] = qHTS assay to identify small molecule antagonists of the peroxisome proliferator-activated receptor delta (PPARd) signaling pathway - cell viability counter screen (AID 743213; active = well fitted curve in the direction sought with a large enough effect in the repeat runs; an effect the other way counts as inactive or inconclusive; note: nearly all actives have a fitted effect of over 50% in size; note: potency is the fitted concentration of half-maximal effect)
# Outline: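 Luminescence from CellTiter-Glo, added after the bla read and incubated 30 min at room temperature, gives viability of HEK293H PPARd-bla cells exposed to compounds for 17 h at 37 C with 300 nM L165041.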
# [13] = qHTS assay to identify small molecule agonists of the farnesoid-X-receptor (FXR) signaling pathway - cell viability counter screen (AID 743218; active = well fitted curve in the direction sought with a large enough effect in the repeat runs; an effect the other way counts as inactive or inconclusive; note: nearly all actives have a fitted effect of over 45% in size; note: potency is the fitted concentration of half-maximal effect)
# Outline: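 Cells were seeded, left 5 h at 37 C and 5% CO2, then dosed with compound in DMSO for 16 h. After the beta-lactamase FRET read, CellTiter-Glo was added and luminescence measured 30 min later.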
# [14] = molecular target: Peroxisome proliferator-activated receptor delta (Homo sapiens) (UniProt Q03181); experiment: qHTS assay to identify small molecule antagonists of the peroxisome proliferator-activated receptor delta (PPARd) signaling pathway (AID 743215; active = well fitted inhibition curve with a large enough effect in the signal ratio in the repeat runs, not every such curve was filed as active; the % refers to the signal ratio;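 note: cells stimulated with agonist L165041 at 300 nM final during compound exposure; series mostly up to about 62 µM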)
# Outline: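 Cells: HEK293H with a UAS-driven beta-lactamase reporter responsive to PPARd. Compounds were co-added with L165041 (300 nM, final) and incubated 17 h at 37 C before a 2 h room-temperature FRET substrate step and fluorescence reading.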
# [15] = molecular target: Vitamin D3 receptor (Homo sapiens) (UniProt P11473); experiment: qHTS assay to identify small molecule agonists of the vitamin D receptor (VDR) signaling pathway (AID 743222)
# Sequence of Vitamin D3 receptor (Homo sapiens) (P11473 whole entry, looked up): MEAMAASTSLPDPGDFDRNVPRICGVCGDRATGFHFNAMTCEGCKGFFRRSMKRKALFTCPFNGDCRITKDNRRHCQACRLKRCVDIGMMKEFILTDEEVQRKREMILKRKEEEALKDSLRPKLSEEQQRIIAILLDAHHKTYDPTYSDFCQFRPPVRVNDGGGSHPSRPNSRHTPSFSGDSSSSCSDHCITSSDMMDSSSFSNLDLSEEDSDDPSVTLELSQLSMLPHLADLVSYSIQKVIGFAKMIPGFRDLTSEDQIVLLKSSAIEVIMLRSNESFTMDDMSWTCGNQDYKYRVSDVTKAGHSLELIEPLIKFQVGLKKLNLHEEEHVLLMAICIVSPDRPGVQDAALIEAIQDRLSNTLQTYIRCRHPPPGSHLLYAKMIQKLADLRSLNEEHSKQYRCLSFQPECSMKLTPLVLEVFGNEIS
# Outline: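 Cells carrying a VDR-driven beta-lactamase reporter are seeded at 2,000 per well and rested 4 h. Compounds in DMSO are added for 16 h at 37C, and FRET substrate fluorescence is measured after 2 h at room temperature.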
# [16] = molecular target: Retinoic acid receptor RXR-alpha (Homo sapiens) (UniProt P19793); experiment: qHTS assay to identify small molecule agonists of the RXR signaling pathway (AID 1159527); note: nearly all actives have a fitted effect of over 35% in size
# Sequence of Retinoic acid receptor RXR-alpha (Homo sapiens) (P19793 whole entry, looked up): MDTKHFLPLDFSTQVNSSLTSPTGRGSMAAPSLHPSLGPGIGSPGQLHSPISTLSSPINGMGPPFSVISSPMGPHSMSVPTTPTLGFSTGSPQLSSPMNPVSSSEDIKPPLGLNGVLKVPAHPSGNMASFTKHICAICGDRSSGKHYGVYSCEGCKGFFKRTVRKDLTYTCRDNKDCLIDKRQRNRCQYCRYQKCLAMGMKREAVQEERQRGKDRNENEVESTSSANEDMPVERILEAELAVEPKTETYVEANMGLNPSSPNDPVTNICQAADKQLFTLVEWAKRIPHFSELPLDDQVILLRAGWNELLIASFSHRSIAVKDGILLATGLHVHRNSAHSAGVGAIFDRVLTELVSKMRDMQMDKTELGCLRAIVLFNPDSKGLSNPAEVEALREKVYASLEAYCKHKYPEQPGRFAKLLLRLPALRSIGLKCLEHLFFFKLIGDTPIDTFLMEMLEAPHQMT
# Outline: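 GeneBLAzer RXR-alpha-UAS-bla HEK 293T cells in medium with 2% charcoal-stripped FBS, pre-incubated 5 hr at 37 C, then exposed to compounds 16 hr. Beta-lactamase reporter read by FRET substrate, 2 hr room temperature, 460/530 nm emission.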
# [17] = molecular target: Vitamin D3 receptor (Homo sapiens) (UniProt P11473); experiment: qHTS assay to identify small molecule antagonists of the vitamin D receptor (VDR) signaling pathway (AID 743223; active = well fitted inhibition curve with a large enough effect in the signal ratio in the repeat runs, not every such curve was filed as active; the % refers to the signal ratio)
# Outline: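 VDR-bla cells were plated, incubated 4 h at 37C, then given compound and 1alpha,25-dihydroxyvitamin D3 (3 nM final). After 16 h at 37C, LiveBLAzer B/G FRET substrate was added for 2 h at room temperature and fluorescence read.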
Structure (SMILES),Potency [1],Potency [2],Potency [3],Potency [4],Potency [5],Potency [6],Potency [7],Potency [8],Potency [9],Potency [10],Potency [11],Potency [12],Potency [13],Potency [14],Potency [15],Potency [16],Potency [17]
CC(C)n1nc(-c2cc3cc(O)ccc3[nH]2)c2c(N)ncnc21,13.3 µM (active),inactive,inactive,inactive,9.52 µM (active),2.98 µM (active),inactive,–,–,–,–,–,–,–,–,–,–
Cc1ccc(-n2nc(C(C)(C)C)cc2NC(=O)Nc2ccc(OCCN3CCOCC3)c3ccccc23)cc1,–,–,–,inactive,inactive,inactive,inactive,inactive,inactive,inactive,inactive,–,–,–,–,–,–
CC(C)(C)CC(C)(C)c1ccc(OCCOCC[N+](C)(C)Cc2ccccc2)cc1,21.9 µM (active) and 21.1 µM (active),–,43.6 µM (active) and 26.6 µM (active),24.5 µM (active),21.9 µM (active),54.4 µM (active),–,inactive,38.9 µM (active) and 26.6 µM (active),–,24.5 µM (active),17.4 µM (active),48.9 µM (active),–,–,–,–
CC(C)OC(=O)c1cc2c(OCC(O)CNC(C)(C)C)cccc2[nH]1 (stereo not given),–,–,–,inactive,inactive,inactive,inactive,–,inactive,–,inactive,inactive,inactive,inactive,inactive,–,–
Cc1onc(-c2ccccc2Cl)c1C(=O)N[C@@H]1C(=O)N2[C@@H]1SC(C)(C)[C@@H]2C(=O)O,inactive,–,inactive,inactive,inactive,inactive,–,inactive,inactive,inactive,inactive,inactive,inactive,–,inactive,inactive,–
Cc1cccc(N(C)C(=S)Oc2ccc3c(c2)C2CCC3C2)c1 (stereo not given),inactive,inactive,inactive,inactive,inactive,inactive,–,–,inactive,–,inactive,–,–,inactive,–,–,–
CCN(CCC#N)c1ccc(N=Nc2c(Cl)cc([N+](=O)[O-])cc2Cl)cc1,–,inactive,–,inactive,inactive,inactive,–,inactive,inactive,–,inactive,–,–,inactive,–,–,–
CN(C)CCCOC1(Cc2ccccc2)CCCCCC1,inactive,inactive,inactive,inactive,inactive,inactive,–,–,–,–,inactive,inactive,–,inactive,inactive,–,inactive
CN1CCC(Nc2ncc3ncnc(Nc4ccc(F)c(Cl)c4)c3n2)CC1,–,–,29.8 µM (active),inactive,inactive,inactive,–,–,–,21.3 µM (active),inactive,5.96 µM (active),11.9 µM (active),–,–,–,–
Clc1ccc2n[nH]nc2c1,inactive,–,–,inactive,inactive,inactive,–,–,–,inactive,inactive,–,inactive,inactive,inactive,–,–
CC(C)=CCOc1ccc(/C=C/C(=O)c2ccc(OCC=C(C)C)cc2OCC(=O)O)cc1,29.8 µM (active),–,21.1 µM (active),inactive,inactive,inactive,–,–,inactive,–,inactive,–,–,–,inactive,–,–
CCC(CN)=C(c1ccccc1)c1ccccc1,29.8 µM (active),inactive,–,inactive,inactive,inactive,–,–,–,–,inactive,–,23.7 µM (active),–,inactive,–,inactive
O=c1[nH]sc2cc(Cl)ccc12,–,–,–,inactive,inactive,26.6 µM (active),–,inactive,29.8 µM (active),–,–,11.9 µM (active),–,–,–,–,–
CC/C(=C(\c1ccc(O)cc1)c1ccc(OCCN(C)C)cc1)c1ccccc1,11 µM (active),–,24.6 µM (active),49.1 µM (active),61.8 µM (active),34.4 µM (active),–,–,–,19.5 µM (active),27.6 µM (active),21.9 µM (active),15.5 µM (active),–,–,–,–
